Data from PMC5540273 (PLoS ONE, 2017).

Key:
Details in all cases: concentration: 1 μM, replicates: in singlicate; n = 1
LKB1 = system: T1, LKB1
T1 construct: gene STK11

LOK = system: T2, LOK
T2 construct: gene STK10

LRRK2 = system: LRRK2
LTK = system: LTK
LYN = system: LYN
LZK = system: T3, LZK
T3 construct: gene MAP3K13

MAK = system: MAK
MAP3K15 = system: MAP3K15
MAP3K1 = system: MAP3K1
MAP3K2 = system: MAP3K2
MAP3K3 = system: MAP3K3
MAP3K4 = system: MAP3K4
MAP4K2 = system: MAP4K2
MAP4K3 = system: MAP4K3
MAP4K4 = system: MAP4K4
MAP4K5 = system: MAP4K5
MAPKAPK2 = system: MAPKAPK2
MAPKAPK5 = system: MAPKAPK5
MARK1 = system: MARK1
MARK2 = system: MARK2
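Note: KINOMEscan kinase panel screen.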

SMILES	%Inh (LKB1) [%]	%Inh (LOK) [%]	%Inh (LRRK2) [%]	%Inh (LTK) [%]	%Inh (LYN) [%]	%Inh (LZK) [%]	%Inh (MAK) [%]	%Inh (MAP3K15) [%]	%Inh (MAP3K1) [%]	%Inh (MAP3K2) [%]	%Inh (MAP3K3) [%]	%Inh (MAP3K4) [%]	%Inh (MAP4K2) [%]	%Inh (MAP4K3) [%]	%Inh (MAP4K4) [%]	%Inh (MAP4K5) [%]	%Inh (MAPKAPK2) [%]	%Inh (MAPKAPK5) [%]	%Inh (MARK1) [%]	%Inh (MARK2) [%]
COc1ccc(Nc2nccc(N3CCC(NC(=O)c4cccc(NC(C)=O)c4)C3)n2)cc1 (stereo not shown) [GSK1379732]	22	0	0	0	0	46	14	0	0	0	0	0	0	0	0	0	0	0	0	0
FC(F)(F)c1ccc(-c2cc(-c3c[nH]nc3-c3ccccn3)ccn2)cc1 [GW599550]	12	0	7	21	0	29	11	0	5	0	0	0	0	0	60	8	28	0	0	0
FC(F)(F)c1ccc(-c2nn3ncccc3c2-c2ccnc(Nc3cccc(C(F)(F)F)c3)n2)cc1 [GW828205]	0	16	17	0	0	0	22	0	0	0	21	8	0	0	4	0	0	0	3	0
Cc1ccc(C)c(NC(=O)NCCNc2ccnc(Nc3ccc(F)cc3)n2)c1 [GSK1379878]	14	0	0	0	0	0	22	0	0	0	0	0	0	0	0	0	0	0	0	0
Cn1ccc2ncnc(Nc3ccc(Oc4cccc(Cl)c4)c(Cl)c3)c21	0	55	5	11	4	0	26	11	29	17	15	17	14	0	1	0	0	14	0	25
CC(C)N1CCC(n2cnc(-c3ccc(F)cc3)c2-c2ccnc(N)n2)CC1 [SB-223132]	0	0	28	2	22	0	0	0	0	0	0	26	0	0	0	0	1	0	0	0
Nc1nccc2scc(-c3ccc4c(c3)CCN4C(=O)Cc3cc(F)ccc3F)c12 [GSK2587663]	14	0	9	2	0	0	8	0	7	23	0	10	0	3	0	9	20	0	0	0
CCc1nc(-c2cccc(N(C)S(=O)(=O)c3ccccc3)c2)c(-c2ccnc(Nc3ccc(N4CCN(C(C)=O)CC4)nc3)n2)s1 [GSK1645895]	4	15	0	0	4	0	22	0	22	0	0	18	0	0	0	17	0	0	0	4
COC(=O)c1c(-c2ccccc2)c2cc(Cl)ccc2c(=O)n1Cc1ccc(S(C)(=O)=O)cc1	0	4	2	0	20	0	5	20	0	0	26	0	3	13	0	0	24	0	0	0
O=C(Nc1ccccc1F)NC1CCN(c2ccnc(Nc3ccc(F)cc3)n2)C1 (stereo not shown) [GSK1379722]	0	0	39	0	0	23	12	0	5	1	0	14	0	0	0	0	18	0	0	0
O=C(Nc1n[nH]c2nc(-c3ccco3)c(Br)cc12)c1ccc(CN2CCCC2)cc1.O=C(O)[C@H](O)[C@@H](O)C(=O)O [SB-742352]	0	14	0	21	50	0	20	0	0	0	0	4	34	0	4	24	0	0	0	1
